According to PubChem BioAssay (NCI):
The panel holds about 79,000 compounds, 15% with a hit somewhere; the sample as a whole holds those more often. A number with no mark means an inactive call. Activity calls are given as the source filed them. Cut-off read from the data, not from the text of the source: active = growth inhibition above about 70%; inactive = the rest. Where a SMILES comes first, the peptide text is derived from it. The star is where a group is joined. Trt = c1ccc(C(c2ccccc2)(c2ccccc2)*)cc1; OtBu = CC(C)(C)O*

Assay: NCI Yeast Anticancer Drug Screen. Data for the rad50 strain (AID 155);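 note: 0% = growth of vehicle-only cultures of the same strain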
Conditions: S. cerevisiae rad50 strain growth inhibition; at 5.0 µM (retest, dose inferred, filed as 0.5); active compounds read high
Summary of the method: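 Yeast carrying a defined DNA repair defect were exposed to test compounds, and growth was compared with vehicle-treated controls to give percent inhibition.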
Molecule `CCOC(=O)C(=N\Nc1cccc(C)c1C)/C(C)=N\NC(N)=S` has a growth inhibition of 3%. In the case of `CCN(CC)CCNc1ccc(C)c2oc3ccc(O)cc3c(=O)c12`, the growth inhibition is reported as 39%. Work on `O=C1C(C=NC(=S)c2ccccc2)=C(O)c2ccccc21` yielded a growth inhibition of 22%. Work on `CCOC(=O)Cc1csc(/N=C\c2c(O)c3ccccc3oc2=O)n1` yielded a growth inhibition of 22%. `CC(C)(CCCCC(C)(C)NCC1COc2ccccc2O1)NCC1COc2ccccc2O1` (centres undefined) gave a growth inhibition of 3%. Work on `O=C1OC(c2ccc(O)cc2)=C(c2ccccc2)C1c1ccccc1` (centres undefined) yielded a growth inhibition of 9%. Work on `O=C(c1ccccc1)C(Br)CCCC(Br)C(=O)c1ccccc1` (centres undefined) yielded a growth inhibition of 30%. Molecule `CCC(c1ccc(O)cc1)C(O)(CC)c1ccc(O)cc1` (centres undefined) has a growth inhibition of -6%. Work on `Cn1cnc2[nH]c(Cl)nc(=S)c21` yielded a growth inhibition of -1%. Molecule `O=C(NCCN1CCCC1)c1cn2c(ccc3sc4ccccc4c(=O)c32)n1` has a growth inhibition of 29%. In the case of `CC(C)(C)OC(=O)CNC(=O)C(Cc1ccccc1)NC(=O)C(N)CSC(c1ccccc1)(c1ccccc1)c1ccccc1` (stereo not drawn) (H-Cys(Trt)-Phe-Gly-OtBu; configuration not given here), the growth inhibition is reported as -3%. Molecule `C/C(=N/NC(N)=S)C(CN(C)C)C(C1=C(O)c2ccccc2OC1)c1ccccc1` (centres undefined) has a growth inhibition of 8%. `O=C(CC(=O)c1ccccc1)CC(=O)c1ccccc1Br` gave a growth inhibition of 1%. Molecule `O=C1OC2(c3ccccc31)c1cc(I)c(O)c(I)c1Oc1c2cc(I)c(O)c1I` has a growth inhibition of 32%. Molecule `Nc1cc(Cl)c2c(c1)Cc1ccccc1-2` has a growth inhibition of 3%. `C1=Cc2ccccc2/C1=C/c1ccccc1` showed a growth inhibition of -1%. `Cc1ccc(C2=CC(=O)/C(=C\C(=O)c3ccc(Cl)cc3)O2)cc1` showed a growth inhibition of 31%. For `CC1(c2ccc(S(=O)(=O)c3ccccc3)cc2)OC(=O)C=CC1=O` (centres undefined), the growth inhibition was 82% (active). With `CCCc1cc(-c2ccc(O)c(CCC)c2)ccc1O` the growth inhibition was 92% (active). With `CCOC(=O)N1c2ccc3ccccc3c2C=CC1C#N` (centres undefined) the growth inhibition was 0%. With `N#CNc1nc(N)c(-c2ccc(Cl)cc2)c(C(=O)Nc2ccc(Cl)c(Cl)c2)n1` the growth inhibition was -1%. For `O=c1c(Cl)c(Cl)oc(Cl)c1Cl`, the growth inhibition was 42%. For `O=c1nc(-c2ccccc2)cc(-c2ccccc2O)[nH]1`, the growth inhibition was -11%. `O=C(Cc1nc2ccccc2s1)C(=O)Nc1ccc(Cl)cc1` gave a growth inhibition of 2%. For `c1ccc(OCC2c3ccccc3Nc3ccccc32)cc1`, the growth inhibition was 98% (active). `CCN(C(=O)C(F)(F)F)c1ccc2c(c1)C(=O)c1ccccc1-2` showed a growth inhibition of 0%. With `Cc1cc2oc3c(ccc(=O)n3C)c(=O)c2c(C)c1Cl` the growth inhibition was 9%. `O=C(CC(O)(C(F)(F)F)C(F)(F)F)C(c1ccccc1)C(O)(C(F)(F)F)C(F)(F)F` (centres undefined) gave a growth inhibition of 6%. `O=S(=O)(Sc1ccccc1)C(c1ccccc1)c1ccccc1` showed a growth inhibition of 3%. Molecule `COc1ccc2c3c(ccc2c1)NC(C(=O)O)CC3` (centres undefined) has a growth inhibition of 0%. `N#CSc1ccc2nc(NCO)sc2c1` showed a growth inhibition of 22%. In the case of `CC(CN(C)C)C(=O)c1cn(C)c2ccccc12` (centres undefined), the growth inhibition is reported as 1%. `Cc1cc(Cl)nc2ccc(Cc3ccc4nc(Cl)cc(C)c4c3)cc12` showed a growth inhibition of 4%. For `COc1ccc2c(c1)CN([C@@H](C)[C@H]1CC[C@H]3[C@@H]4CC[C@H]5C[C@@H](O)CC[C@]5(C)[C@H]4CC[C@]13C)CO2`, the growth inhibition was 90% (active). For `FC(F)(F)c1nc(Cl)nc2nc[nH]c12`, the growth inhibition was 3%. For `CC(C)C1COC(c2ccc3ccccc3c2-c2c(O[Si](C)(C)C(C)(C)C)ccc3ccccc23)=N1` (centres undefined), the growth inhibition was 20%. Molecule `COc1cc2c(c(C3C(=O)N(C)c4ccc(Br)cc43)c1OC)OCO2` (centres undefined) has a growth inhibition of 3%. Molecule `c1ccc2c3[nH]c(c2c1)=Nc1ccc(cc1)-c1nc2ccc(cc2o1)N=c1[nH]c(c2ccccc12)=Nc1ccc2nc(oc2c1)-c1ccc(cc1)N=3` has a growth inhibition of 28%. `c1ccc2nc3ccccc3nc2c1` gave a growth inhibition of -11%.
